Most compounds without a hit are left out; they make up all but 5.3% or so of the library.
IMPase Li cell – qHTS Assay for Identifying the Cell-Membrane Permeable IMPase Inhibitors: Potentiation with Lithium; AID 1457, 2008; CHO-M1 cells, IP1 TR-FRET (IP-One), carbachol + lithium; Potency, µM (highest dose often 59.4 µM), for the others: at the highest dose activity, negative = IMPase inhibition, usual class: inhibitors; hit rate 0.35% among 210,000;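 also: IP1 builds up when IMPase is blocked and the TR-FRET signal falls; potency is read from the fitted curve at half-maximal effect; plate controls were basal vehicle for no effect and high inhibitor control for full effect; nearly all actives have a fitted effect of over 50% in size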
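IP1 accumulation measured by competitive TR-FRET in lysed CHO-M1 cells after 30 min compound exposure at 37C, with a small lithium addition to potentiate weak responses. Hill-equation AC50 from ratio and donor-channel data.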
ALOX15B inhib – qHTS Assay for Inhibitors of 15-hLO-2 (15-human lipoxygenase 2) | Polyunsaturated fatty acid lipoxygenase ALOX15B (Homo sapiens), O15296 | purified 15hLO-2, xylenol orange hydroperoxide absorbance | Potency, µM (series often up to 57.1 µM), for the others: at the highest dose activity change, negative = inhibition, most hits filed as inhibitors | hit rate 0.56% among 110,000; also: potency is read from the fitted curve at half-maximal effect; nearly all actives have a fitted effect of over 60% in size
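Read-out: hydroperoxide product oxidises ferrous iron, measured as xylenol orange complex via the 573-to-405 nm absorbance ratio after 30 min. Reaction: 50 nM enzyme, 15 min compound preincubation, 45 uM arachidonic acid, 90 min RT, Hepes pH 7.5 with Triton X-100.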
ALOX12 inhib – qHTS Assay for Inhibitors of 12-hLO (12-human lipoxygenase); Polyunsaturated fatty acid lipoxygenase ALOX12 (Homo sapiens), P18054; purified 12-hLO, xylenol orange hydroperoxide absorbance; Potency, µM (highest dose often 57.1 µM), without a hit: top-dose activity change, negative = inhibition, actives largely listed as inhibitors; hit rate 0.12% among 150,000; also: potency is read from the fitted curve at half-maximal effect; nearly all actives have a fitted effect of over 55% in size
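Hydroperoxide formation by human 12-lipoxygenase from 40 uM arachidonic acid was followed colorimetrically via ferric-xylenol orange complex, using the 573/405 nm absorbance ratio. Enzyme concentration was 150 nM, with 30 min reaction at room temperature.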
IMPase cell inh – qHTS Assay for Identifying the Cell-Membrane Permeable IMPase Inhibitors; AID 901, 2007; inhibition (IP1 accumulation), % at 46.1 µM; CHO-M1 cells, IP1 accumulation, HTRF TR-FRET ratio; 120,000 tested, under 10 active; active = well fitted curve in the direction sought with a large enough effect in the signal ratio, not every such curve was filed as active; inconclusive = small, poorly fitted or top-dose-only effect, or a change in a side signal; inactive = no such curve, though single readings can be large or run the other way; the % refers to the signal ratio;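 also: cells stimulated with carbachol in lithium chloride buffer; plate controls were DMSO basal wells for no effect and reference inhibitor wells for full effect; higher means more IMPase inhibition seen as more IP1 and lower FRET ratio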
Target sequence (P97697 whole entry, looked up): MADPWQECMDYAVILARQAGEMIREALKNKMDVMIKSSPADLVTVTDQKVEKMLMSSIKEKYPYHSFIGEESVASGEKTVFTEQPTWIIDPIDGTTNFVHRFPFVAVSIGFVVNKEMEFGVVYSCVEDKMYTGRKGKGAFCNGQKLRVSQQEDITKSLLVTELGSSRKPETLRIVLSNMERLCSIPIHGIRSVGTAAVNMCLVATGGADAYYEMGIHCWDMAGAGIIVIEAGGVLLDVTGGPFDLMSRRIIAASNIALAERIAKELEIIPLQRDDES
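In this qHTS, compounds (final up to 46 uM) act on CHO-M1 cells that are then activated through the M1 receptor with carbachol, in pH 7.4 buffer containing 50 mM LiCl, for 30 min. IP1 accumulation is quantified by the IP-One immunoassay.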
HPGD block – qHTS Assay for Inhibitors of HPGD (15-Hydroxyprostaglandin Dehydrogenase) | 15-hydroxyprostaglandin dehydrogenase [NAD(+)] (Homo sapiens), P15428 | purified HPGD, NADH fluorescence kinetic, PGE2 substrate | Potency, µM, inactives show at the highest dose activity change, negative = inhibition, usual class: inhibitors | hit rate 4.3% among 150,000 | AID 894, 2007; active = well fitted inhibition curve with a large enough effect, not every such curve was filed as active; inconclusive = small, poorly fitted or top-dose-only effect, or another doubt; inactive = no such curve, though single readings can be large or run the other way; also: potency is read from the fitted curve at half-maximal effect
Target sequence (P15428 whole entry, looked up): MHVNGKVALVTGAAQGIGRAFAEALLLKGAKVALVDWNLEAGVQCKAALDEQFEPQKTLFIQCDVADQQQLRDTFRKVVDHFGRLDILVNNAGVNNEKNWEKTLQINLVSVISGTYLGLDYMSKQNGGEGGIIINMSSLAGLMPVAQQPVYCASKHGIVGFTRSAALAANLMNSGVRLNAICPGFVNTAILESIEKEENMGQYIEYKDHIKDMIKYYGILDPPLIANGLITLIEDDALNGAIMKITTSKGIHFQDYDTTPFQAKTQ
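NADH formation kinetics: reaction with 30 uM PGE2 and 1 mM NAD+ (final), 20 nM enzyme, Tris-HCl pH 8 with Tween 20, after 15 min compound preincubation at room temperature. Fluorescence change, last versus first of five reads.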
PNC inhibitor – High Content Assay for Compounds that inhibit the Assembly of the Perinucleolar Compartment. PC3M PTB-GFP, PNC prevalence imaging, 16 h; hits give low values. activity change (PNC), negative = inhibition, % at 10 µM. hit rate 3.1% among 140,000;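 active = readout at or below -70, meaning at least 70% loss of cells showing the perinucleolar compartment, a nuclear body marking cancer cells; inconclusive = readout between -30 and a set limit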;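 also: plate controls were DMSO wells for no effect and camptothecin positive control wells for full effect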
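PC3M cells stably expressing PTB-GFP, 750–1000 cells/well, treated 16 h at 37 °C with compound (23 nl of library stock), in duplicate. After paraformaldehyde fixation and Hoechst stain, imaged at 20x; PNC prevalence scored by image analysis.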
The depositor's hits bear a star; ? = inconclusive; / = not tested or not shown; [ ] = another dose, or the depositor's remark. Unless noted, calls follow the shape of the dose curve; as a rule, active = well fitted curve in the direction sought with a large enough effect; inconclusive = small, poorly fitted or top-dose-only effect, or another doubt; inactive = no such curve, though single readings can be large; an effect the other way counts as inactive or inconclusive. Unless noted, % is scaled to controls: 0 for no effect and ±100 for the full control effect.

SMILES | IMPase Li cell | ALOX15B inhib | ALOX12 inhib | IMPase cell inh | HPGD block | PNC inhibitor
COc1ccc(CN(C(=O)c2ccc(OCC(C)C)cc2)C2CCS(=O)(=O)C2)cc1 (stereo not drawn) | / | / | / | 15 | / | /
COc1ccc(OC)c(NC(=O)C2CCN(Cc3cnn(-c4ccccc4)c3-n3cccc3)CC2)c1 | -6%[38.3 µM] | 35% | -1% | 5 | -19% | -88*
CCCc1cc(=O)[nH]c(SCC(=O)C(C)(C)C)n1 | 22%[38.3 µM] | -9% | -5% | -7 | -17% | -10
CCc1cc2c(=O)c(-c3nc4ccccc4n3C)c(C)oc2c(CN2CCN(C)CC2)c1O | -7% | / | 9% | -13 | ? | -17
CC(C)Cc1nc2oc3c(NCc4cccnc4)ncnc3c2c2c1CCC2 | -19%[38.3 µM] | 0% | -2% | ? | ? | ?
O=C(N/N=C\CCc1ccccc1)c1ccco1 | 4% | / | -3% | / | -10% | ?
CC1CN(c2nc3ccccn3c(=O)c2/C=C(\C#N)S(=O)(=O)c2ccccc2)CC(C)O1 (stereo not drawn) | 22%[38.3 µM] | -27% | -22% | 7 | 18µM* | 15
Cc1cc(C(=O)COC(=O)c2n[nH]c3ccccc23)c(C)n1CC1CCCO1 (stereo not drawn) | -14%[38.3 µM] | -7% | -3% | -1 | 28µM* | ?
C/C(=N\NC(=O)c1ccc(NS(=O)(=O)c2cccs2)cc1)c1cccs1 | 6% | / | / | / | / | /
Fc1ccc(-n2c(-c3ccc4ccccc4n3)n[nH]c2=S)cc1Cl | 2.8µM* | / | / | / | / | /
Cc1ccc(-c2noc(CCC(=O)NCc3ccco3)n2)cc1 | 18%[38.3 µM] | -19% | -5% | -3 | 28µM* | 22
COc1ccccc1NC(=S)Nc1ccc2cn[nH]c2c1 | 14% | / | / | / | / | /
COc1ccc(C(=O)N2CCN(Cc3cc(OC)c(O)c(OC)c3)CC2)cc1OC | / | -12% | -24% | 12 | / | -87*
O=C(c1ccc2c(c1)OCO2)C1CCCN(C(=O)c2cnn(Cc3ccccc3)c2)C1 (stereo not drawn) | 5% | / | / | / | / | /
CCOC(=O)N1CCN(c2cc(NCCO)c([N+](=O)[O-])c3nonc23)CC1 | 2% | / | / | / | / | /
CCCNS(=O)(=O)c1cccc(C(=O)NC2CCCc3ccccc32)c1 (stereo not drawn) | 25%[38.3 µM] | -5% | 7% | -4 | -19% | -25
Cc1ccc(NC(=O)C2CCCO2)cc1[N+](=O)[O-] (stereo not drawn) | -4% | / | 2% | 1 | -3% | 0
Cc1cc(NC(=O)CSc2nnc(-c3ccc(Br)o3)n2Cc2ccccc2)no1 | 0%[38.3 µM] | -15% | -7% | -9 | -5% | 17
O=C1C(=O)N(CNc2cccnc2)c2ccccc21 | -1% | / | 12% | -2 | 16µM* | ?
Cc1ccc(CNC(=O)CSc2n[nH]c(N)n2)cc1 | 14%[38.3 µM] | 1%[2.29 µM] | -2% | 4 | 1% | -93*
Cc1ccc(Oc2c(C(F)(F)F)oc3c(CN4CCC(C)CC4)c(O)ccc3c2=O)cc1 | / | / | / | -3 | / | /
COC(=O)c1ccc2c(c1)SC1=C(CCCC1=O)N2 | 56%[38.3 µM] | ? | -17% | 25 | 40µM* | 23
CCC(=O)c1ccc(OCC(O)Cn2c(C)nc3ccccc32)cc1 (stereo not drawn) | 10% | 8% | 0% | 7 | -14% | -121*
Cc1cccc(NC(=O)CSc2nnc(-c3ccco3)c(-c3ccco3)n2)c1C | 12%[38.3 µM] | -1% | -26% | 3 | 10µM* | 0
C#CCOc1ccc(Br)cc1/C=N/O | 22%[38.3 µM] | -4% | -6% | 3 | 14µM* | 30
SMILES | IMPase Li cell | ALOX15B inhib | ALOX12 inhib | IMPase cell inh | HPGD block | PNC inhibitor
Cc1cc(C)c(NC(=O)c2ccc(CNS(=O)(=O)c3cc(C(F)(F)F)ccc3Cl)cc2)c(C)c1 | 2% | / | 0% | -5 | -8% | ?
O=[N+]([O-])c1ccccc1S(=O)(=O)Oc1ccccc1/C=N/n1cnnc1 | 8% | / | -1% | / | 18µM* | ?
CC(=O)N=C(N)Sc1nc2ccccc2[nH]1 | 13% | / | 3% | -9 | -17% | -100*
CSc1ccc(Cl)c(C(=O)NCc2ccco2)c1 | -9%[38.3 µM] | -11% | 3% | -5 | 16µM* | ?
CCC1=C/C(=C/c2sc3ccccc3[n+]2CC)CC(C)(C)C1 | -3% | / | / | / | / | /
CCOC(=O)CCSc1nc(C)c2ccccc2n1 | 41%[38.3 µM] | -1% | 6% | 6 | -18% | -29
Cn1c(=O)c2c(nc(NC3CCCCC3)n2CC(O)COc2ccccc2)n(C)c1=O (stereo not drawn) | -4%[38.3 µM] | 2% | -2% | 5 | -7% | 14
O=C1CN(C(=O)COC(=O)c2ccc[n+]([O-])c2)c2ccccc2N1 | 8% | / | / | / | / | /
Cc1cccc(-c2ncc(CN3CCN(CCC(C)C)C(CCO)C3)cn2)c1 (stereo not drawn) | 6% | / | / | / | / | /
COCCNC(=O)CSc1ncnc2sccc12 | -17%[38.3 µM] | 4% | 4% | -5 | 18µM* | -20
S=c1[nH]nc(-c2cc(-c3ccco3)[nH]n2)n1-c1cccc2ccccc12 | -2%[38.3 µM] | ? | -29% | 2 | 11µM* | ?
CC(=O)Nc1cccc(NC(=O)c2ccc(Br)cc2)c1 | 26% | / | / | / | / | /
O=C(CCCCCn1c(=S)[nH]c2ccc(Br)cc2c1=O)NCC1CCCO1 (stereo not drawn) | -13%[38.3 µM] | -6% | 5% | -4 | 2.8µM* | 1
CC(C)CCOc1ccc(Cn2c(=O)sc3ccccc32)cc1 | / | / | / | -6 | / | /
COc1ccc(-n2nnc3c(=O)n(Cc4cccc(C)c4)cnc32)cc1 | 12%[38.3 µM] | 6% | -8% | 9 | 16µM* | -28
Cc1nc(SCC(=O)OCc2ccccc2)c2c(=O)n(C)c(=O)n(C)c2n1 | 39%[38.3 µM] | -8% | 0% | 8 | -16% | 7
N#C/C(=C\c1ccc(-c2ccc(S(=O)(=O)N3CCOCC3)cc2)o1)C(=O)NC1CC1 | 5% | / | -2% | / | 14µM* | -17
Cc1cc2ncc(-c3ccc(Cl)cc3)c(N)n2n1 | 28%[38.3 µM] | 7% | 1% | 11 | ? | -108*

Screening results deposited in PubChem BioAssay by National Center for Advancing Translational Sciences (NCATS).
